The list is not random: actives were taken first. Their share in the collection is about 3.7%.
AF4-AF9 inh = inhibitors of human MLL-AF4/AF9 interaction. P42568. AlphaScreen, biotin-AF4 peptide binding to FLAG-AF9. inhibition, % at 10 µM. hit rate 0.47% among 350,000;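 active = every replicate reaching a set inhibition limit, whatever the replicate mean, cut at about 25% in these data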
Target sequence (P42568 whole entry, looked up): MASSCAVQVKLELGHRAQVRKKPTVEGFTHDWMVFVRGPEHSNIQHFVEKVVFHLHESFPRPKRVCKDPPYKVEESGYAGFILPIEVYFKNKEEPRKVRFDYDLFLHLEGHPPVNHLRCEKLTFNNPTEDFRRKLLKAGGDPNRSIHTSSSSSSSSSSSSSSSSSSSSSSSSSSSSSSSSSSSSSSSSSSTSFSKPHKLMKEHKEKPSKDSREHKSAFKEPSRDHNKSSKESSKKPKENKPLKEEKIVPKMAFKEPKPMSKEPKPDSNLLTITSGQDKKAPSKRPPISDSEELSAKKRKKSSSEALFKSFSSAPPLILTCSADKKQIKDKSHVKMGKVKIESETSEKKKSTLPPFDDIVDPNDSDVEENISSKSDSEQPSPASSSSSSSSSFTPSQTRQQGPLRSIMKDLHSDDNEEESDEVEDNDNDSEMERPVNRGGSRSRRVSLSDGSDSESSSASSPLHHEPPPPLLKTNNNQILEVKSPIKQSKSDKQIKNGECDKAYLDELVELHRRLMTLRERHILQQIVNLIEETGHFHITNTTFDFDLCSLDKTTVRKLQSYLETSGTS
rRNA inh HTS = inhibitors of bacterial rRNA selective over humanized ribosomes; hit rate 1.6% among 350,000; GFP signal change (wild-type ribosome), % (test concentration not listed); E. coli WT GFP vs humanized-ribosome RFP mutants, fluorescence, 24 h; stronger effect = lower value; DMSO median 0, no signal -100;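 active = significant combined selectivity score with lowered wild-type GFP, culture density cut under 30%, mutant RFP and density less affected; inactive = any of these conditions unmet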
esBAF inh = SWI/SNF esBAF complex inhibition; hit rate 2% among 350,000; mouse ES cells, Bmi1-luciferase knock-in reporter, 24 h; 100% = twice the neutral-well signal; AID 602393; reporter increase, % at 12.5 µM; in the data active = activation above about 40%;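 note: a rise in the Bmi1 reporter signal indicates esBAF inhibition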
Wnt act = activators of Wnt/beta-catenin signaling. Wnt/beta-catenin reporter cell assay, activator, plate reader. activation, % at 9.35 µM. hit rate 1.2% among 300,000. AID 743398; in the data active = activation above about 30%, passing the limit was not always enough
MITF TRPM1 HTS = activators of MITF-driven TRPM1 promoter activity in SK-MEL-5 cells | SK-MEL-5 TRPM1-promoter luciferase, 24 h; % of positive control, neutral wells = 0 | activation, % at 12.5 µM | hit rate 0.75% among 300,000 | AID 588334;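 active = mean activation of at least 80% with every replicate also reaching 80%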
AlphaScreen intf = interferes with the AlphaScreen assay signal. shares compounds with AF4-AF9 inh. AlphaScreen interference counter-screen, signal luminescence. AC50, µM (doses to about 12 µM). hit rate 45% among 530. AID 720494; cut-off not given, nearly all actives have AC50 up to about 14 µM
Numbers stand for hits; 0 = inactive; - = no result shown; ! = not confirmed by another sample.

SMILES	AF4-AF9 inh	rRNA inh HTS	esBAF inh	Wnt act	MITF TRPM1 HTS	AlphaScreen intf
Cc1ccsc1/C=N/N1CCN(Cc2ccccc2)CC1	27	0	0	0	0	0
CS(=O)(=O)Nc1ccc2c(c1)[C@@H]1C[C@H](CC(=O)NCc3ccccc3F)O[C@H](CO)[C@@H]1O2	0	0	0	-	-	-
COc1ccc(C(=O)OCn2nnc3ccccc3c2=O)cc1OC	-	-	-	-	0	-
O=C(CCl)N1c2ccccc2CCc2ccccc21	0	0	0	0	0	-
N=C1C=CC(=C(c2ccc(N)cc2)c2ccc(N)cc2)C=C1	45	0	0	0	0	11µM
Cc1cc2c(cc1C)N[C@]1(C[C@H]3CCCC(=O)N4CC[C@@H](C1)[C@@H]34)C(=NC(C)(C)CC(C)(C)C)N2	50	0	0	0	0	0
COc1cccc2sc(N(CCCN(C)C)C(=O)c3ccc(S(=O)(=O)N4CCCc5ccccc54)cc3)nc12	36	0	0	0	0	0
C[C@@H]1NC(=O)N[C@@H]1CCCCCC(=O)O	90	-	0	0	0	1.1µM
CN=c1scc(-c2cccs2)n1/N=C/c1ccccc1O	31	-27	-	0	0	0
CCN(CC)CCOc1ccc(/C(=C(/Cl)c2ccccc2)c2ccccc2)cc1	31!	0	0	0	0	0
Cc1cccc(N2CCN(S(=O)(=O)c3c(C)[nH]c(C)c3C(=O)N3CCCC3)CC2C)c1 (stereo not given)	0	0	0	0	0	-
CC=Cc1ccc2n(c1=O)C[C@H]1[C@H](CO)[C@@H](C(=O)NCC3CC3)[C@@H]2N1Cc1ccccc1 (mixture of isomers)	0	0	0	-	-	-
CN(C)C(=O)C[C@@H]1CC[C@@H]2[C@@H](COc3ccc(NC(=O)c4ccc(F)cc4)cc3C(=O)N2C)O1	0	0	0	-	-	-
CC(c1nc2ccccc2[nH]1)n1c(=O)c(-c2cccs2)nc2ccccc21 (stereo not given)	0	0	-	0	-	-
C[C@@H]1ON(C)[C@H]2C[C@H]3c4[nH]c5ccc(-c6ccc7c(c6)OCO7)cc5c4CCN3C[C@@H]12	31	0	0	0	-	0
CC1(C)CNc2cc(N)ccc2S1	63	0	-	0	0	2.3µM
O=C(C[C@@H]1CC[C@H]2[C@@H](COC[C@@H](O)CN2Cc2cccc(F)c2)O1)NCc1cccc(F)c1	0	0	0	-	-	-
C[C@H]1CN([C@@H](C)CO)C(=O)Cc2cc(NC(=O)CCC(F)(F)F)ccc2O[C@H]1CN(C)S(=O)(=O)c1cn(C)cn1	-	0	0	-	-	-
COc1cccc(C(NC(C)=O)c2nc(-c3cccc(C(F)(F)F)c3)cs2)c1 (stereo not given)	0	0	0	0	-	-
COc1ccc(NC2=C(NCCO)C(=O)c3ccccc3C2=O)cc1	56	0	-	0	0	14µM
Cc1ccc(S(=O)(=O)N(C)C[C@@H]2Oc3ccc(NC(=O)c4ccncc4)cc3C(=O)N([C@@H](C)CO)C[C@@H]2C)cc1	0	0	0	-	-	-
C[C@@H]1CCCCO[C@H](CN(C)Cc2ccc(C(=O)O)cc2)[C@H](C)CN([C@@H](C)CO)C(=O)c2cc(NS(=O)(=O)c3ccccc3)ccc2O1	-	0	0	-	-	-
CC1=C/C(=C(\c2cc(C)c(O)c(Br)c2)c2ccccc2S(=O)(=O)O)C=C(Br)C1=O	52	0	0	0	0	8.9µM
CCOC(=O)C(C)On1c(-c2cccc(Cl)c2)nc2ccc([N+](=O)[O-])cc21 (stereo not given)	-	-	0	-	0	-
CC(C)CCn1c(N)c(S(=O)(=O)c2cccs2)c2nc3ccccc3nc21	0	0	0	0	0	-
SMILES	AF4-AF9 inh	rRNA inh HTS	esBAF inh	Wnt act	MITF TRPM1 HTS	AlphaScreen intf
COc1cccc(NC2=C(NCCO)C(=O)c3ccccc3C2=O)c1	38	0	0	0	0	14µM
CN(C)CCNC(=O)c1cccc(-c2cc(NC=O)c3ncc(-c4cccc(C(F)(F)F)c4)n3c2)c1	36	0	0	0	-	0
N#C/C(C(N)=O)=c1/ccc2c(c1)N1C3=C(CCCC3)CC3CCCCC31N=2 (stereo not given)	85	-	0	0	-	2.7µM
CNC(=S)N1N=C(c2ccc(Br)cc2)CC1c1ccc(N(C)C)cc1 (stereo not given)	27	0	-	0	0	0
Cc1ccc2c(c1)c1c3n2CCCN(Cc2ccccc2)C3CCC1 (stereo not given)	32	0	0	0	0	0
CCC(=O)Nc1ccc(NC(=O)c2ccc3c(c2)OCO3)cc1	-	-	0	-	0	-
Cc1cccc(NC2=C(NCCO)C(=O)c3ccccc3C2=O)c1	49	0	-	0	0	0
O=C(NCC1CC1)[C@@H]1[C@@H](CO)[C@@H]2Cn3c(ccc(-c4cccnc4)c3=O)[C@H]1N2C(=O)C1CCCC1	0	0	-	-	-	-
O=C(NCc1ccc(F)cc1)c1cnc2sccn2c1=O	0	0	0	0	0	-
